According to PubChem BioAssay AID1159580 (chemical genetic matrix, 2015):
The campaign covered roughly 5,500 compounds. About 2,000 (36%) were called active. About 18% were inconclusive and are not listed. No stated cut-off is given here; in the data, active means normalized growth mostly below about 0.91 (no sharp cut-off); inconclusive means no clear call, values can overlap the other calls; inactive means mostly above about 0.92. The list shows a part of the results.

Assay: chemical genetic growth profiling, strain panel (AID 1159580);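 further: tested at 20 µM; growth read once vehicle control cultures reached saturation at 30 °C; 1 = growth at the plate median or of vehicle wells; lower values mean less growth of the strain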
Conditions: growth OD

Measured: normalized growth

CC(C)[C@@H]1CC[C@@H](C)C[C@H]1O
inactive: S. cerevisiae deletion strains, locus YJR066W, strain TOR1, hits give low values 0.942 | S. cerevisiae deletion strains, locus YJR075W, strain HOC1, hits give low values 1.01 | S. cerevisiae deletion strains, locus YKL009W, strain mrt4, hits give low values 1 | S. cerevisiae deletion strains, locus YKL068W, hits give low values 1.01 | S. cerevisiae deletion strains, locus YKL085W, strain MDH1 (second series), hits give low values 1.01 | S. cerevisiae deletion strains, locus YKL085W, strain MDH1, hits give low values 1.01 | S. cerevisiae deletion strains, locus YKL160W, strain elf1, hits give low values 0.986 | S. cerevisiae deletion strains, locus YKL190W, strain CNB1, hits give low values 1.01 | S. cerevisiae deletion strains, locus YKR001C, strain vps1, hits give low values 1 | S. cerevisiae deletion strains, locus YKR026C, strain gcn3, hits give low values 0.987 | S. cerevisiae deletion strains, locus YKR091W, strain srl3, hits give low values 0.974 | S. cerevisiae deletion strains, locus YLL001W, strain dnm1, hits give low values 0.997 | S. cerevisiae deletion strains, locus YLL026W, hits give low values 1 | S. cerevisiae deletion strains, locus YLL041C, strain sdh2, hits give low values 0.978 | S. cerevisiae deletion strains, locus YLR027C, strain aat2, hits give low values 0.997 | S. cerevisiae deletion strains, locus YLR039C, strain RIC1, hits give low values 1 | S. cerevisiae deletion strains, locus YLR058C, strain SHM2, hits give low values 1 | S. cerevisiae deletion strains, locus YLR102C, strain apc9, hits give low values 1.02 | S. cerevisiae deletion strains, locus YLR113W, strain HOG1, hits give low values 0.973 | S. cerevisiae deletion strains, locus YLR221C, strain rsa3, hits give low values 0.999 | S. cerevisiae deletion strains, locus YLR258W, strain gsy2, hits give low values 0.99 | S. cerevisiae deletion strains, locus YLR262C, strain YPT6 (second series), hits give low values 0.935 | S. cerevisiae deletion strains, locus YLR262C, strain YPT6, hits give low values 1.01 | S. cerevisiae deletion strains, locus YLR268W, strain sec22, hits give low values 1.01 | S. cerevisiae deletion strains, locus YLR320W, strain mms22, hits give low values 0.991 | S. cerevisiae deletion strains, locus YLR330W, strain CHS5, hits give low values 1.01 | S. cerevisiae deletion strains, locus YLR342W, strain FKS1 (second series), hits give low values 1.02 | S. cerevisiae deletion strains, locus YLR342W, strain FKS1, hits give low values 0.986 | S. cerevisiae deletion strains, locus YLR357W, strain rsc2, hits give low values 0.953 | S. cerevisiae deletion strains, locus YLR370C, strain arc18, hits give low values 0.985 | S. cerevisiae deletion strains, locus YLR371W, strain rom2, hits give low values 1.01 | S. cerevisiae deletion strains, locus YLR384C, strain iki3, hits give low values 0.999 | S. cerevisiae deletion strains, locus YLR418C, strain cdc73, hits give low values 1.05 | S. cerevisiae deletion strains, locus YML016C, strain PPZ1, hits give low values 1.01 | S. cerevisiae deletion strains, locus YML032C, strain rad52, hits give low values 1 | S. cerevisiae deletion strains, locus YML120C, strain ndi1, hits give low values 0.989 | S. cerevisiae deletion strains, locus YML124C, strain tub3, hits give low values 1.02 | S. cerevisiae deletion strains, locus YMR058W, strain fet3, hits give low values 0.97 | S. cerevisiae deletion strains, locus YMR078C, strain ctf18, hits give low values 1.02 | S. cerevisiae deletion strains, locus YMR125W, strain sto1, hits give low values 0.969 | S. cerevisiae deletion strains, locus YMR129W, hits give low values 0.984 | S. cerevisiae deletion strains, locus YMR205C, strain PFK2, hits give low values 1.01 | S. cerevisiae deletion strains, locus YMR223W, strain ubp8, hits give low values 1.03 | S. cerevisiae deletion strains, locus YMR231W, strain pep5, hits give low values 1 | S. cerevisiae deletion strains, locus YMR307W, strain GAS1, hits give low values 0.985 | S. cerevisiae deletion strains, locus YNL067W, strain RPL9B, hits give low values 0.976 | S. cerevisiae deletion strains, locus YNL071W, strain lat1, hits give low values 0.979 | S. cerevisiae deletion strains, locus YNL128W, strain TEP1, hits give low values 1.02 | S. cerevisiae deletion strains, locus YNL153C, strain GIM3, hits give low values 0.95 | S. cerevisiae deletion strains, locus YNL183C, strain NPR1, hits give low values 0.943 | S. cerevisiae deletion strains, locus YNL209W, strain ssb2, hits give low values 0.985 | S. cerevisiae deletion strains, locus YNL233W, strain BNI4, hits give low values 0.988 | S. cerevisiae deletion strains, locus YNL248C, strain rpa49, hits give low values 0.987 | S. cerevisiae deletion strains, locus YNL250W, strain rad50, hits give low values 1.02 | S. cerevisiae deletion strains, locus YNL271C, strain bni1, hits give low values 1.02 | S. cerevisiae deletion strains, locus YNL298W, strain CLA4, hits give low values 1.02 | S. cerevisiae deletion strains, locus YNL307C, strain MCK1, hits give low values 1.02 | S. cerevisiae deletion strains, locus YNL322C, strain KRE1 (second series), hits give low values 0.993 | S. cerevisiae deletion strains, locus YNR049C, strain mso1, hits give low values 0.99 | S. cerevisiae deletion strains, locus YNR052C, strain pop2, hits give low values 1.02 | S. cerevisiae deletion strains, locus YOL006C, strain TOP1, hits give low values 0.977 | S. cerevisiae deletion strains, locus YOL012C, strain htz1 1.02 | S. cerevisiae deletion strains, locus YOL147C, strain pex11, hits give low values 1.02 | S. cerevisiae deletion strains, locus YOR001W, strain rrp6, hits give low values 0.993 | S. cerevisiae deletion strains, locus YOR061W, strain CKA2, hits give low values 1.01 | S. cerevisiae deletion strains, locus YOR069W, strain VPS5, hits give low values 1.02 | S. cerevisiae deletion strains, locus YOR070C, strain gyp1, hits give low values 1 | S. cerevisiae deletion strains, locus YOR080W, strain dia2, hits give low values 0.99 | S. cerevisiae deletion strains, locus YOR083W, strain WHI5, hits give low values 0.996 | S. cerevisiae deletion strains, locus YOR106W, strain vam3, hits give low values 0.979 | S. cerevisiae deletion strains, locus YOR136W, strain idh2, hits give low values 1.01 | S. cerevisiae deletion strains, locus YOR144C, strain elg1, hits give low values 1.02 | S. cerevisiae deletion strains, locus YOR184W, strain ser1, hits give low values 1 | S. cerevisiae deletion strains, locus YOR231W, strain MKK1, hits give low values 0.997 | S. cerevisiae deletion strains, locus YOR265W, strain rbl2, hits give low values 0.988 | S. cerevisiae deletion strains, locus YOR270C, strain vph1, hits give low values 0.931 | S. cerevisiae deletion strains, locus YOR290C, strain snf2, hits give low values 0.967 | S. cerevisiae deletion strains, locus YOR316C, strain cot1, hits give low values 1.03 | S. cerevisiae deletion strains, locus YPL051W, strain arl3, hits give low values 1.02 | S. cerevisiae deletion strains, locus YPL078C, strain atp4, hits give low values 0.976 | S. cerevisiae deletion strains, locus YPL106C, strain sse1, hits give low values 1 | S. cerevisiae deletion strains, locus YPL240C, strain hsp82, hits give low values 1 | S. cerevisiae deletion strains, locus YPL241C, strain CIN2, hits give low values 1.01 | S. cerevisiae deletion strains, locus YPL256C, strain CLN2, hits give low values 0.985 | S. cerevisiae deletion strains, locus YPR119W, strain clb2, hits give low values 1.01 | S. cerevisiae deletion strains, locus YPR141C, strain kar3, hits give low values 1.02 | S. cerevisiae deletion strains, locus YPR163C, strain tif3, hits give low values 1.02 | S. cerevisiae deletion strains, locus YPR167C, strain met16, hits give low values 1.02 | S. cerevisiae deletion strains, strain wtn01, hits give low values 1.03 | S. cerevisiae strains, strain wild type, hits give low values 1.01
